In the library only some 3% were active in any assay of this set; here they are far more common.
pPAFAH FP inh = pPAFAH enzyme inhibitors, primary screen, biochemical, fluorescence polarization, human. Platelet-activating factor acetylhydrolase (Homo sapiens), Q13093. recombinant pPAFAH, FP-rhodamine probe fluorescence polarization. inhibition, % at 3.39 µM. actives 1.5% (n = 330,000). AID 463082, 2010;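 active = inhibition above the mean inhibition across the screen plus 3 SD, cut at about 25% in these data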;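 also: inhibitors block binding of the rhodamine activity-based probe so polarization drops; 0% = enzyme with DMSO and 100% = wells lacking pPAFAH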
CTSL1 counter = Fasciola hepatica cathepsin L1 inhibitors, primary screen, counter-screen for PFM18AAP inhibitor project, biochemical, QFRET, fluorogenic peptide substrate. recombinant F. hepatica cathepsin L1, Z-Leu-Arg-MCA fluorescence. inhibition, % at 5.96 µM. actives 0.49% (n = 300,000);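 active = inhibition above the mean of all tested compounds plus 3 SD, set per screening campaign, cut at about 17% in these data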;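 also: 0% = plate median of test compound wells and 100% = 1 µM Z-Phe-Ala-diazomethylketone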
PP5 primary = PP5 phosphatase inhibitors, primary screen, biochemical, fluorescence. Serine/threonine-protein phosphatase 5 (Homo sapiens), P53041. purified PP5c, OMFP substrate fluorescence. inhibition, % at 6.7 µM. actives 0.18% (n = 320,000);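 active = inhibition above the campaign's mean inhibition across all tested compounds plus 3 SD, cut at about 9.5% in these data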;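 also: 0% = DMSO only and 100% = 100 µM cantharidin control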
Target sequence (P53041 whole entry, looked up): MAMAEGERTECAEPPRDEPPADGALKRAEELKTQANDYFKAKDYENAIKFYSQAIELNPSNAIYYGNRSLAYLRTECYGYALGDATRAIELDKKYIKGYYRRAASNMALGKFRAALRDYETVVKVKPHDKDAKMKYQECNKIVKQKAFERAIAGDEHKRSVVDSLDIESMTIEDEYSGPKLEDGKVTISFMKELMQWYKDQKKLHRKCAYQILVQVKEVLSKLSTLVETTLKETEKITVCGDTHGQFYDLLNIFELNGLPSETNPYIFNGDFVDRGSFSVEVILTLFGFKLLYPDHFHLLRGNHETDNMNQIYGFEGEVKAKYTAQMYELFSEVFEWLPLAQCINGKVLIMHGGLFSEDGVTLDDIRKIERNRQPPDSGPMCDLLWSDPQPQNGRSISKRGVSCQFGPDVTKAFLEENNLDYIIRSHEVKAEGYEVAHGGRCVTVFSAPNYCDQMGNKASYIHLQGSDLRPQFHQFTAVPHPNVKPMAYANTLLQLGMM
PAFAH1B3 FP inh = PAFAH1B3 enzyme inhibitors, primary screen, biochemical, fluorescence polarization, human; Platelet-activating factor acetylhydrolase IB subunit alpha1 (Homo sapiens), Q15102; recombinant PAFAH1B3, FP-rhodamine probe; inhibition, % at 3.39 µM; actives 0.28% (n = 340,000); AID 492972, 2010;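 active = inhibition above the screen-wide average of all tested compounds plus 3 SD, cut at about 25% in these data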;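 also: 0% = enzyme with DMSO only and 100% = wells lacking PAFAH1B3 protein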
PAFAH2 FP inh = PAFAH2 enzyme inhibitors, primary screen, biochemical, fluorescence polarization, human; recombinant PAFAH2, FP-rhodamine activity probe; AID 492956, 2010; actives 0.99% (n = 340,000); inhibition, % at 3.39 µM;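 active = inhibition above the mean over all tested compounds plus 3 SD, cut at about 30% in these data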;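 also: inhibitors block probe labeling of enzyme so polarization drops; 0% = enzyme with DMSO and 100% = wells lacking PAFAH2 protein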
PAFAH1B2 FP inh = PAFAH1B2 enzyme inhibitors, primary screen, biochemical, fluorescence polarization, human | Platelet-activating factor acetylhydrolase IB subunit alpha2 (Homo sapiens), P68402 | recombinant PAFAH1B2, FP-rhodamine activity probe | inhibition, % at 3.39 µM | actives 1.2% (n = 340,000);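 active = inhibition above the mean of all tested compounds plus 3 SD, cut at about 24% in these data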;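 also: 0% = enzyme with DMSO and 100% = wells lacking PAFAH1B2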
* = called active by the depositor; . = no result given.

SMILES | pPAFAH FP inh | CTSL1 counter | PP5 primary | PAFAH1B3 FP inh | PAFAH2 FP inh | PAFAH1B2 FP inh
CCc1cccc(CC)c1NC(=S)/C(=C(\[O-])c1ccc(Cl)s1)[n+]1ccccc1 | 5.1 | 34.2* | -0.5 | 5.0 | 0.3 | -2.3
CC1(c2cccc(Br)c2)NC(=O)N(CC(=O)Nc2ccc3c(c2)OCCO3)C1=O (configuration not stated) | 7.5 | . | . | 14.1 | 0.8 | 3.4
Cc1ccc(Sc2ccc(NC(=O)CCN3C(=O)NC4(CCCC4)C3=O)cc2)c(C)c1 | 31.8* | . | 6.1 | 2.3 | 38.1* | 6.8
COC(=O)c1ccc(OCC(=O)NC2CCCCCCC2)cc1 | 5.4 | . | . | 6.2 | 3.4 | 5.4
Cc1onc(-c2c(F)cccc2Cl)c1C(=O)Nc1cccc(S(=O)(=O)N2CCOCC2)c1 | 3.0 | . | . | 10.8 | 2.1 | 1.3
COc1ccccc1/C=C/C=N/NC(=O)c1cc(-c2ccco2)[nH]n1 | 29.5* | 2.9 | 4.4 | . | . | .
O=C(/C=C/c1ccco1)c1ccc(NC(=O)C23CC4CC(CC(C4)C2)C3)cc1 | 31.9* | -2.0 | -2.5 | -10.7 | -5.0 | 1.7
CC(=O)c1ccccc1NC(=O)CN1C(=O)CS/C1=C\c1nc(-c2ccc(C)cc2)cs1 | 3.8 | 17.8* | -4.1 | 6.5 | 3.9 | 6.4
CC1CCN(S(=O)(=O)c2ccc(NC(=O)CN3CCCCCC3)cc2)CC1 | 8.2 | -1.4 | 2.1 | 2.2 | -3.0 | 30.2*
O=C1S/C(=C\C=C\c2ccco2)C(=O)N1c1ccccc1 | 25.8* | -0.5 | -1.3 | -3.4 | 5.9 | -2.9
C/C(=N\NC(=O)c1ccc(Br)cc1)c1cccc(NC(=O)c2cccnc2)c1 | 2.9 | 1.7 | 2.0 | 5.8 | 0.8 | -3.5
O=C(NC1CCN(Cc2ccc(Cl)cc2Cl)CC1)c1ccccc1 | 5.0 | 3.8 | 1.4 | 6.7 | 6.4 | 10.9
O=C1SC(SCc2ccccc2Cl)=N/C1=C\c1ccc(C(=O)O)cc1 | 4.0 | -3.1 | -1.5 | 5.8 | 61.8* | 28.5*
O=C(N1CCOCC1)N1CCN(S(=O)(=O)c2ccc(Cl)cc2)C1 | -5.5 | 3.9 | -8.9 | 4.4 | -1.8 | 25.6*
CCOC(=O)C1=C(CC)Nc2ccccc2N=C1NC(=O)c1ccc(OC)c(S(=O)(=O)N2CCOCC2)c1 | . | . | . | 3.1 | 5.8 | 6.2
CC1=C(Nc2ccc(C(=O)O)cc2)C(=O)c2ccccc2C1=O | 2.4 | -1.0 | 0.0 | 12.6 | 1.4 | 5.8
O=C(CCCN1C(=O)NC2(CCCC2)C1=O)Nc1ccc(F)cc1 | -0.1 | . | 0.4 | -0.2 | -4.9 | 1.6
Oc1ccc(-c2n[nH]c(=S)n2Cc2ccccc2)cc1 | -3.0 | 1.9 | 1.8 | 4.7 | 8.4 | 24.6*
NC(=S)Cc1nc(-c2ccc(Cl)cc2)cs1 | 25.1* | -1.4 | -2.6 | 4.3 | -1.2 | 5.8
COc1ccc(CC(=O)OCC(=O)NNC(=O)c2ccccc2)cc1 | 18.5 | . | . | 9.8 | 6.3 | 1.2
O=C(N/N=C/c1ccc(O)cc1O)c1ccc(CN2C(=O)c3cccc4cccc2c34)cc1 | 29.7* | 11.2 | -1.8 | 35.2* | 38.7* | 43.0*
CC(CCc1ccccc1)NC(=O)C(=O)c1c[nH]c2ccccc12 (configuration not stated) | 0.2 | 0.8 | 3.4 | 1.3 | 2.3 | 8.7
CN(C)c1cc(Cl)c2nonc2c1N | 10.6 | 39.3* | 6.5 | 15.9 | 11.3 | 5.7
CCc1[nH]nc(C(=O)N2CCCC(N3CCN(c4ccccc4C)CC3)C2)c1C (configuration not stated) | -4.8 | 9.3 | -7.4 | 2.7 | 0.4 | -3.0
Oc1ccc(N=Cc2ccc(OCc3ccccc3)cc2)cc1 | 23.9 | 45.1* | 3.1 | 28.2* | 19.2 | 23.6
CC(C)(C)OC(=O)C[C@H]1C/C=C\C[C@@H](CC(=O)N(CCO)Cc2ccccc2)C(=O)N[C@H](Cc2c[nH]c3ccccc23)COC1=O | 12.6 | . | . | 6.5 | 5.8 | 2.6
O=C(CCN1CCN(S(=O)(=O)c2ccc(Br)cc2)CC1)Nc1ccccc1F | 4.7 | -1.9 | 0.7 | 8.2 | -5.0 | 24.9*

Screens as filed in PubChem BioAssay.
